Test [1] can be described thus: Her2 expression decrease, cell viability multiplex – SKBR3 breast tumor cells, AlphaScreen, ATP viability, primary screen (AID 461;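 active = Her2 level under about 52% in both replicate screens, with viability over 70% of control, limit read from the data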;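 as to Her2 level: lower value means less Her2 protein in the cells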;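 as to viability: percent of carrier control wells set as 100% viability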). The note with it: SKBR3 Her2 protein level, 18-24 h, measured here: SKBR3 viability, ATP luminescence, at 10 µM. (Alpha assays give light when donor and acceptor beads are brought close together.)
The target of test [2] is Receptor tyrosine-protein kinase erbB-2 (Homo sapiens) (UniProt P04626). Described as above. The settings on record: 18-24 h, at 10 µM, stronger effect = lower value.
Test [3] is described as follows: reduced viability of SK-BR-3 breast cancer cells – cell-based, 24 h, human, pilot screen (AID 572;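 active = viability at or below 10% of carrier control in both of two separate runs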;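 also: compound exposure lasted between 18 and 24 h rather than exactly 24 h; 100% = carrier-treated control wells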). The note with it: SK-BR-3 viability, CellTiter-Glo luminescence, at 10 µM, stronger effect = lower value. (ATP-based viability assays read luminescence as a measure of living cells.)
A short description of test [4]: HUVEC growth inhibition – cell-based, human, primary screen (AID 575;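 active = viability at or below 30% in both replicate assays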;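 also: 100% = median of untreated cell wells with 0.1% DMSO on each plate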). The note with it: HUVEC proliferation, CellTiter-Glo luminescence, 72 h; at 10 µM; stronger effect = lower value.
A short description of test [5]: H69AR cell proliferation blockers – human, duplicate replicates, primary screen (AID 580;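 active = viability at or under a set limit in both replicates, limit being median viability minus 3 SD, cut at about 48% in these data, passing the limit was not always enough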;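 also: 100% = mean luminescence of untreated wells and 0% = no signal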). The settings on record: H69AR lung tumor cells viability, ATP luminescence, 72 h; at 10 µM; stronger effect = lower value.
Test [6] in a line: MRP1 drug-resistance reversers in H69AR cells – cell-based, doxorubicin co-treatment, pilot screen (AID 601;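 active = viability loss from added drug above about 55%, and viability with drug at most 40%, in both replicates, limit read from the data, passing the limit was not always enough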). The settings on record: CellTiter-Glo, 72 h, at 10 µM; for differential viability (reversal): stronger effect = higher value.
Test [7] in a line: yeast transport mutant growth inhibition pilot in 384-well plates, post-Golgi transport modulator project (AID 636; in the data active = inhibition above about 31%). The note with it: absorbance 615 nm, about 18 h, stronger effect = higher value.
The nature of test [8]: growth suppression of yeast trafficking mutant, preliminary HTS, modulators of trafficking downstream of Golgi apparatus project, 1536-format plate, OD 615 nm (AID 637; in the data active = inhibition above about 30%). The note with it: yeast transport mutant growth, absorbance 615 nm, 18 h; stronger effect = higher value.
A short description of test [9]: S. cerevisiae growth inhibition in permissive medium (OD615), pilot counter-assay for S. cerevisiae lifespan shortening project, permissive growth control (AID 705;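 active = growth inhibition above 25% in both replicates, a cutoff set 3 SD above the mean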). The settings on record: OD615, 24 h, at 10 µM, stronger effect = higher value.
Test [10] in a line: S. cerevisiae growth inhibition in restrictive medium, OD615, pilot screen, restrictive growth control, yeast lifespan reduction project (AID 706;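 active = growth inhibition above a set limit, 3 SD over mean compound inhibition, in both replicates, cut at about 43% in these data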;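 also: modified DeaD lifespan yeast strain shifted to restrictive glucose medium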). The note with it: OD615, 48 h, at 10 µM, stronger effect = higher value.
A short description of test [11]: doxorubicin toxicity protection in MRP-1 cells – H69AR cells, CellTiter-Glo, duplicate, MRP-1 activator project, pilot screen (AID 807;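 active = viability increase at or above a cutoff of the median across tested compounds plus 3 SD, cut at about 8.5% in these data, passing the limit was not always enough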;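 also: compound pretreatment 18-22 h then 72 h combined with doxorubicin; 0% = doxorubicin alone and 100% = vehicle without doxorubicin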). The settings on record: H69AR viability with doxorubicin, CellTiter-Glo luminescence; at 10 µM; stronger effect = higher value.
A short description of test [12]: viability of HCT116 without oncogenic beta-catenin – human colon tumor cells, pilot screen (AID 823;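 active = cell viability at or below a set limit in both duplicate runs, the limit being the all-compound median minus 4 SD, cut at about 23% in these data, passing the limit was not always enough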;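 also: 0% = wells killed by 20 µM Hyamine and 100% = untreated DMSO cell wells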). The note with it: HCT116 beta-catenin knockout viability, CellTiter-Glo, 60 h; at 10 µM; stronger effect = lower value.
Test [13] in a line: viability of PTEN-null HCT116 cells – cell-based, HCT116 clonal line, CellTiter-Glo, pilot screen (AID 824).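 Also: 0% = 20 µM Hyamine control and 100% = vehicle cell control.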 The note with it: HCT116 PTEN-deleted viability, 60 h, at 10 µM, stronger effect = lower value.
Test [14] can be described thus: RAM pathway blockade in budding yeast – dse1pr::URA3 reporter, 5-FOA selection, pilot screen (AID 869;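 active = inhibition over a set limit, the all-compound mean plus 3 SD, in both replicate runs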;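 also: 0% = DMSO wells with no growth and 100% = 10 µM 1-NA-PP1 with full growth; RAM network block rescues cells from 5-FOA so hits raise OD615 growth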). The note with it: S. cerevisiae dse1pr::URA3 5-FOA growth, OD615, 2 d; at 10 µM; stronger effect = higher value; strain carries analog-sensitive mutant Cbk1 kinase.
A short description of test [15]: RAM signaling pathway blockade in yeast – S. cerevisiae, Pdr1DBD-CYC8 efflux-inhibited sensitized strain, primary screen (AID 1298;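 active = RAM network inhibition above 8.4% in each of two replicates, 3 SD over the compound average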;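 also: 0% = DMSO untreated cells without growth and 100% = 10 µM 1-NA-PP1 full growth; higher means more yeast growth rescued from 5-FOA killing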). The settings on record: S. cerevisiae cbk1-as DSE1-URA3 strain, 5-FOA growth OD615, 2 d; at 50 µM; stronger effect = higher value.
Where [16] appears, read: H69AR cells + 2 uM doxorubicin, measured here: viability with 2 uM doxorubicin, stronger effect = lower value.
Where [17] appears, read: H69AR cells, compound alone cytotoxicity.

From PubChem BioAssay come the findings set out here.

The structures appear in SMILES notation. Inconclusive results are not listed. Activity calls are given as the source filed them.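 The calls were made as follows, unless noted: active = viability at or below 27.92% in each of two runs, the all-compound median minus 4 SD; inconclusive = no clear call, values can overlap the other calls; inactive = the rest.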

Chain of Receptor tyrosine-protein kinase erbB-2 (Homo sapiens) (P04626 whole entry, looked up): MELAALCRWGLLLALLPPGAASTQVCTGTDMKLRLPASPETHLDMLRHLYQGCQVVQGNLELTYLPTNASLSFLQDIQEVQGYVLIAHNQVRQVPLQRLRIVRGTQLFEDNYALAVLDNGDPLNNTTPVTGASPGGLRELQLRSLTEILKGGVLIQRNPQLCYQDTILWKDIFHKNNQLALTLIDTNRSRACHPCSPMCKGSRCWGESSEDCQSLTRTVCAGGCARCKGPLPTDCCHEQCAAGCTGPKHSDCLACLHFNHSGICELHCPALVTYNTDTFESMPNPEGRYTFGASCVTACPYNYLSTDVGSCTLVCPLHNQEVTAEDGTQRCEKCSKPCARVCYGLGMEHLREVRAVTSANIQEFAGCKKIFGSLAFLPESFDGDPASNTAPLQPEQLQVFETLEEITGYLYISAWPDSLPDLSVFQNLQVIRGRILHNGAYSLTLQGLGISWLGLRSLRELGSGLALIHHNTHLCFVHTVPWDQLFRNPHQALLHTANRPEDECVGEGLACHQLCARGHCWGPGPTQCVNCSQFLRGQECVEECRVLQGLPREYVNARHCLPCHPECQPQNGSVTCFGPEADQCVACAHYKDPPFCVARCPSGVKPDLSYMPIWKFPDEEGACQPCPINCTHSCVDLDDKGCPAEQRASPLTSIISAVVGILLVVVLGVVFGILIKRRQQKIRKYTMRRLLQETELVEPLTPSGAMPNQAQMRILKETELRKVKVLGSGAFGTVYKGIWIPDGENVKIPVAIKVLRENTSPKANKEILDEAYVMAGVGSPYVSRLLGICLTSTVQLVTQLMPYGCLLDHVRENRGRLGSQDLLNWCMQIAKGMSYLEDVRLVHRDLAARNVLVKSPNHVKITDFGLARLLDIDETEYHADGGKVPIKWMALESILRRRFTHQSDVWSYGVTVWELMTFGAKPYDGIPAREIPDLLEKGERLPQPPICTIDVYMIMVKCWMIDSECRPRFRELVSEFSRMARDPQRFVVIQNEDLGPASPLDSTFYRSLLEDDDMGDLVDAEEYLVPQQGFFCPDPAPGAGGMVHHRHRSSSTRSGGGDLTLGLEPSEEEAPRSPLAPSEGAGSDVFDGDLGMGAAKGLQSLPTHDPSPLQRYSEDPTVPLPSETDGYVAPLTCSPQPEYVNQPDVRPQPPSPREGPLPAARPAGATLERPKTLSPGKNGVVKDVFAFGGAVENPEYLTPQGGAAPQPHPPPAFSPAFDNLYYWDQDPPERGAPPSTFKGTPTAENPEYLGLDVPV

As to `COc1ccc(CC(=O)NCc2nnc(SCC(=O)Nc3nccs3)n2-c2ccccc2)cc1`, the viability – broadly, a read-out of living cells in per cent, often relative to untreated cells – in test [1] is 99.5%; in test [3] it was 99.5% (inactive); in test [4], 98.4% (inactive); in test [5], 96.6% (inactive); in test [6] (setting [16]), 93.9%; in test [6] (setting [17]), 96.6%. In addition, the viability in test [12] is 102% (inactive); in [13], 96.7% (inactive). Moreover, in test [2], the Her2 level is 98% (inactive). Besides, the differential viability (reversal) in test [6] (H69AR cells + 2 uM doxorubicin) is 2.73% (inactive). In addition, the inhibition – broadly, the change of the read-out against control, counted positive when it falls – in [7] was -4.4% (inactive); in test [8] it was -3.67% (inactive); in [14] it was 1.48% (inactive). Besides, the growth inhibition was -3.97% (inactive) in [9] and 7.4% (inactive) in [10]. Also, in [11], the viability increase was -1.27% (inactive). The RAM network inhibition in test [15] is 6.87% (inactive).
Consider `Cc1cc(C)cc(N2C(=O)CC(N3CCOCC3)C2=O)c1` (stereo not given), for which the viability in [1] was 104%; in test [3] it was 104% (inactive); in test [4] it was 100% (inactive); in test [5], 191% (inactive); in test [6] (setting [16]), 92.2%; in [6] (setting [17]), 191%. Moreover, the viability in [12] is 102% (inactive); in test [13], 92.5% (inactive). Besides, the Her2 level in test [2] was 84% (inactive). In test [6] (H69AR cells + 2 uM doxorubicin), the differential viability (reversal) was 98.5% (inactive). The inhibition is -1.89% (inactive) in test [7], 0.82% (inactive) in [8] and 0.41% (inactive) in test [14]. In addition, the growth inhibition in [9] was -9.16% (inactive); in test [10] it was -2.19% (inactive). In test [11], the viability increase is -0.95% (inactive). For the same compound, in test [15], the RAM network inhibition was 0.87% (inactive).
On to `Cn1cnc2cc(NC(=O)c3ccc(Cl)cc3)ccc21`, for which the viability in test [1] is 91.5%; in test [3], 91.5% (inactive); in [4], 88.1% (inactive); in [5], 93% (inactive); in test [6] (setting [16]), 95.2%; in [6] (setting [17]), 93%. Also, the viability was 94.5% (inactive) in [12] and 96.5% (inactive) in test [13]. In [2], the Her2 level is 90.5% (inactive). For the same compound, the differential viability (reversal) in [6] (H69AR cells + 2 uM doxorubicin) is -2.15% (inactive). The inhibition was -4% (inactive) in test [7], -3.33% (inactive) in test [8] and 0.75% (inactive) in test [14]. Besides, the growth inhibition in [9] was 0.595% (inactive); in [10], 7.51% (inactive). Moreover, the viability increase in test [11] was 0.08% (inactive). Moreover, the RAM network inhibition in test [15] is -1.41% (inactive).
Regarding `O=C1c2ccccc2C(Nc2ccc3c(c2)OCO3)N1Cc1ccc2c(c1)OCO2` (stereo not given), the viability in test [1] was 86%; in test [3] it was 86% (inactive); in test [4], 50% (inactive); in test [5], 83.4% (inactive); in test [6] (setting [16]), 87.1%; in [6] (setting [17]), 83.4%. For the same compound, the viability is 76.8% (inactive) in [12] and 70.1% (inactive) in test [13]. Further, in test [2], the Her2 level was 81.5% (inactive). The differential viability (reversal) in test [6] (H69AR cells + 2 uM doxorubicin) was -3.75% (inactive). Besides, the figures for the inhibition in test [7], in [8] and in test [14] were -0.27% (inactive), 1.83% (inactive) and 1.67% (inactive), respectively. For the same compound, the growth inhibition was -0.885% (inactive) in [9] and -1.48% (inactive) in test [10]. Further, in [11], the viability increase was -0.78% (inactive). The RAM network inhibition in test [15] was 4.17% (inactive).
Consider `CC(C)(C)SCCNC(=O)CSc1ccccc1`, for which the viability in test [1] is 102%; in [3], 102% (inactive); in test [4], 93.3% (inactive); in [5] it was 101% (inactive); in [6] (setting [16]), 91%; in test [6] (setting [17]), 101%. Besides, the results for the viability in [12] and in test [13] were 107% (inactive) and 98.3% (inactive), respectively. Further, the Her2 level in test [2] was 80% (inactive). Also, the differential viability (reversal) in test [6] (H69AR cells + 2 uM doxorubicin) is 9.85% (inactive). For the same compound, the inhibition in [7] is -6.22% (inactive); in [8], 1.9% (inactive); in test [14], 0.055% (inactive). Further, the growth inhibition in [9] is -0.57% (inactive); in test [10], 9.05% (inactive). Further, the viability increase in [11] was -0.61% (inactive). In test [15], the RAM network inhibition was 4.54% (inactive).
